Measurements: PubChem BioAssay (Tox21)
Records with an inconclusive call do not appear. Where a call stands in place of a potency, no number is given. Active and inactive are the calls of the source. Unless noted, the call rests on the fitted dose curve.

Experiment: p53 small molecule agonists, cell-based qHTS assay: qHTS cell viability counter screen (AID 1963581); further: nearly all actives have a fitted effect of over 45% in size
Details: p53RE-bla HCT-116 viability, ATP luminescence, 16 h; series mostly up to 66 µM
Summary of the method: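 Counter screen read by CellTiter-Glo luminescence (ATP content, 30 min at room temperature), run in the same wells as the beta-lactamase reporter read. HCT-116 p53RE-bla cells saw compounds for 16 h at 37 C.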
In the case of `CCC(N)(CO)CO`, the Potency is reported as “inactive”. In the case of `CCCCOC(=O)CCS`, the Potency is reported as “inactive”. For `CC(=O)S[C@H](C(=O)N[C@H]1Cc2ccccc2[C@H]2CCC[C@@H](C(=O)O)N2C1=O)C(C)C`, the Potency was “inactive”. In the case of `CCCCCCCCCOS(=O)(=O)O`, the Potency is reported as “inactive”. For `COC(=O)c1ccc([N+](=O)[O-])cc1`, the Potency was “inactive”. With `COC(=O)Cc1cccc2ccccc12` the Potency was “inactive”. With `CCCCCCCCCCCC(=O)OC[C@@H](O)[C@H]1OC[C@H](OCCO)[C@H]1OCCO` the Potency was “inactive”. With `CCCCCCCC(=O)OCCCCCC` the Potency was “inactive”. In the case of `CC(=O)NC(Cc1ccccc1)C(=O)O` (stereo not drawn), the Potency is reported as “inactive”. With `Cc1nc2ccccc2s1` the Potency was “inactive”. In the case of `CCO[Si](C)(C)OCC`, the Potency is reported as “inactive”. In the case of `Cc1nc(-c2ccc3c(c2)CCN(CCC2CCC(NC(=O)/C=C/c4ccc(F)cc4)CC2)CC3)no1` (stereo not drawn), the Potency is reported as “inactive”. For `O=C(O)CCS`, the Potency was “inactive”. In the case of `CCN(CC#N)c1cccc(C)c1`, the Potency is reported as “inactive”. For `CC(C)(C)c1ccc(O)c(C(C)(C)C)c1`, the Potency was “inactive”. In the case of `CC12CC3CC(C)(C1)CC(N)(C3)C2`, the Potency is reported as “inactive”. For `O=C(/N=N/C(=O)OCc1ccccc1)OCc1ccccc1`, the Potency was “inactive”. With `CC(C)C(=O)O` the Potency was “inactive”. In the case of `c1ccc2cc3c4ccccc4c4ccccc4c3cc2c1`, the Potency is reported as “inactive”. For `CO[Si](CCCNCCC[Si](OC)(OC)OC)(OC)OC`, the Potency was “inactive”. With `CCCCCCCCS(=O)(=O)Cl` the Potency was “inactive”. For `C=Cc1ccccn1`, the Potency was “inactive”. In the case of `Nc1ccc(S(=O)(=O)Nc2ccc(Cl)nn2)cc1`, the Potency is reported as “inactive”. For `COC(=O)c1ccccc1C(=O)O`, the Potency was “inactive”. For `CC(=O)SC[C@@H](C)C(=O)N1CCC[C@H]1C(=O)N[C@@H](Cc1ccccc1)C(=O)O`, the Potency was “inactive”. For `CCCCCCCCCCCCCC`, the Potency was “inactive”. In the case of `COc1cc(/C=C/C(=O)O[C@H]2CC[C@]34C[C@]35CC[C@]3(C)[C@@H]([C@H](C)CCC=C(C)C)CC[C@@]3(C)[C@@H]5CC[C@H]4C2(C)C)ccc1O`, the Potency is reported as “inactive”. With `CC/C=C\CCOC(=O)C(C)C` the Potency was “inactive”. In the case of `O=C1CC2CC1C1CCCC21` (stereo not drawn), the Potency is reported as “inactive”. For `CC1CNCC(C)O1` (stereo not drawn), the Potency was “inactive”. With `Cc1ccc(C2OC[C@@H]3OC(c4ccc(C)cc4)O[C@H]([C@H](O)CO)[C@@H]3O2)cc1` (stereo partly drawn) the Potency was “inactive”. With `CCCCC(O)/C=C(C)/C=C/C=C/C(=O)N1CCCC1=O` (stereo not drawn) the Potency was “inactive”. In the case of `CC/C=C\CCO`, the Potency is reported as “inactive”. In the case of `O=C(O)c1cc(=O)[nH]c(=O)[nH]1`, the Potency is reported as “inactive”. In the case of `CC12CCC(C1)C(C)(C)C2O` (stereo not drawn), the Potency is reported as “inactive”. For `O=C(C(=O)c1ccccc1)c1ccccc1`, the Potency was “inactive”. For `CCOC(=O)c1cc(=O)c2c(OCC(COc3cccc4oc(C(=O)OCC)cc(=O)c34)OC(=O)[C@@H](N)CCCCN)cccc2o1`, the Potency was “inactive”. With `COc1ccc(C)cc1` the Potency was “inactive”. With `O=S(=O)(O)CCN1CCN(CCO)CC1` the Potency was “inactive”.

Experiment: p53 small molecule agonists, cell-based qHTS assay (AID 1963582; active means well fitted activation curve with a large enough effect in the signal ratio in the repeat runs, not every such curve was filed as active; the % refers to the signal ratio)
Details: HCT-116 p53RE-bla reporter, beta-lactamase FRET ratio, 16 h; series mostly up to 66 µM
Summary of the method: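 Read-out is beta-lactamase FRET fluorescence after 2 h at room temperature with LiveBLAzer B/G substrate. p53 response element-bla cells were treated 16 h at 37 C with compounds in DMSO, added 5 h after seeding.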
With `CCC(N)(CO)CO` the Potency was “inactive”. In the case of `CCCCOC(=O)CCS`, the Potency is reported as “inactive”. With `CC(=O)S[C@H](C(=O)N[C@H]1Cc2ccccc2[C@H]2CCC[C@@H](C(=O)O)N2C1=O)C(C)C` the Potency was “inactive”. For `CCCCCCCCCOS(=O)(=O)O`, the Potency was “inactive”. With `COC(=O)c1ccc([N+](=O)[O-])cc1` the Potency was “inactive”. With `COC(=O)Cc1cccc2ccccc12` the Potency was “inactive”. In the case of `CCCCCCCCCCCC(=O)OC[C@@H](O)[C@H]1OC[C@H](OCCO)[C@H]1OCCO`, the Potency is reported as “inactive”. With `CCCCCCCC(=O)OCCCCCC` the Potency was “inactive”. In the case of `CC(=O)NC(Cc1ccccc1)C(=O)O` (stereo not drawn), the Potency is reported as “inactive”. With `Cc1nc2ccccc2s1` the Potency was “inactive”. For `CCO[Si](C)(C)OCC`, the Potency was “inactive”. For `Cc1nc(-c2ccc3c(c2)CCN(CCC2CCC(NC(=O)/C=C/c4ccc(F)cc4)CC2)CC3)no1` (stereo not drawn), the Potency was “inactive”. With `O=C(O)CCS` the Potency was “inactive”. With `CCN(CC#N)c1cccc(C)c1` the Potency was “inactive”. With `CC(C)(C)c1ccc(O)c(C(C)(C)C)c1` the Potency was “inactive”. In the case of `CC12CC3CC(C)(C1)CC(N)(C3)C2`, the Potency is reported as “inactive”. With `O=C(/N=N/C(=O)OCc1ccccc1)OCc1ccccc1` the Potency was “inactive”. With `CC(C)C(=O)O` the Potency was “inactive”. With `c1ccc2cc3c4ccccc4c4ccccc4c3cc2c1` the Potency was “inactive”. In the case of `CO[Si](CCCNCCC[Si](OC)(OC)OC)(OC)OC`, the Potency is reported as “inactive”. For `CCCCCCCCS(=O)(=O)Cl`, the Potency was “inactive”. In the case of `C=Cc1ccccn1`, the Potency is reported as “inactive”. With `Nc1ccc(S(=O)(=O)Nc2ccc(Cl)nn2)cc1` the Potency was “inactive”. For `COC(=O)c1ccccc1C(=O)O`, the Potency was “inactive”. With `CC(=O)SC[C@@H](C)C(=O)N1CCC[C@H]1C(=O)N[C@@H](Cc1ccccc1)C(=O)O` the Potency was “inactive”. In the case of `CCCCCCCCCCCCCC`, the Potency is reported as “inactive”. With `COc1cc(/C=C/C(=O)O[C@H]2CC[C@]34C[C@]35CC[C@]3(C)[C@@H]([C@H](C)CCC=C(C)C)CC[C@@]3(C)[C@@H]5CC[C@H]4C2(C)C)ccc1O` the Potency was “inactive”. In the case of `CC/C=C\CCOC(=O)C(C)C`, the Potency is reported as “inactive”. In the case of `O=C1CC2CC1C1CCCC21` (stereo not drawn), the Potency is reported as “inactive”. For `CC1CNCC(C)O1` (stereo not drawn), the Potency was “inactive”. In the case of `Cc1ccc(C2OC[C@@H]3OC(c4ccc(C)cc4)O[C@H]([C@H](O)CO)[C@@H]3O2)cc1` (stereo partly drawn), the Potency is reported as “inactive”. In the case of `CCCCC(O)/C=C(C)/C=C/C=C/C(=O)N1CCCC1=O` (stereo not drawn), the Potency is reported as “inactive”. In the case of `CC/C=C\CCO`, the Potency is reported as “inactive”. In the case of `O=C(O)c1cc(=O)[nH]c(=O)[nH]1`, the Potency is reported as “inactive”. With `CC12CCC(C1)C(C)(C)C2O` (stereo not drawn) the Potency was “inactive”. With `O=C(C(=O)c1ccccc1)c1ccccc1` the Potency was “inactive”. With `CCOC(=O)c1cc(=O)c2c(OCC(COc3cccc4oc(C(=O)OCC)cc(=O)c34)OC(=O)[C@@H](N)CCCCN)cccc2o1` the Potency was “inactive”. With `COc1ccc(C)cc1` the Potency was “inactive”. In the case of `O=S(=O)(O)CCN1CCN(CCO)CC1`, the Potency is reported as “inactive”.
